Compounds with a hit are over-represented: about 8.1% of the library has one in this group of screens.
MITF inh: inhibitors of MITF, primary screen, MITF inhibitor project, cell-based, luminescence | TRPM1 promoter luciferase, 24 h | inhibition, % (no concentration beside the values) | actives 0.28% (n = 37,000) | AID 2240, 2010; in the data active = inhibition above about 85%; inconclusive = no clear call, values can overlap the other calls; inactive = below about 68%;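 note: human melanocyte line stably carrying TRPM1 promoter luciferase reporter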
Shh pathway inh: Hedgehog pathway signaling inhibitors, primary screen, luminescence, Shh-LIGHT2 cells, Gli-luciferase; Shh-LIGHT2 Gli-luciferase reporter, 30 h; inhibition, % (test concentration not listed); actives 2.1% (n = 22,000); AID 2313, 2010;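 active = mean inhibition across valid replicates above about 65%, limit read from the data; inconclusive = mean under the limit, yet half or more replicates past it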;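 note: pathway switched on by Shh-conditioned medium diluted 1 in 25 in low serum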
NOMO-1 viab: NOMO-1 AML cell viability reduction, primary screen, STK33 inhibitor project, CellTiter-Glo luminescence | NOMO-1 AML viability, 72 h | inhibition, % (concentration not given with the values) | actives 7.5% (n = 37,000) | AID 2330, 2010; in the data active = inhibition above about 80%; inconclusive = no clear call, values can overlap the other calls
Numbers without * were called inactive; ? = inconclusive; / = no result shown.

SMILES | MITF inh | Shh pathway inh | NOMO-1 viab
COc1ccc(S(=O)(=O)Nc2ccc3c(c2)CC(=O)N([C@@H](C)CO)C[C@H](C)[C@H](CN(C)Cc2ccccc2)O3)cc1 | 9.5 | 41.3 | 45.9
COc1ccc(S(=O)(=O)Nc2ccc3c(c2)CC(=O)N([C@@H](C)CO)C[C@H](C)[C@H](CN(C)Cc2ccc(Oc4ccccc4)cc2)O3)cc1 | 18.3 | -15.4 | 27.7
O=C(CSc1nc2[nH]ncc2c(=O)n1-c1ccccc1)Nc1ccc(F)c(Cl)c1 | 61.2 | / | 51.0
C[C@H](CO)N1C[C@H](C)[C@H](CN(C)S(=O)(=O)c2cccs2)Oc2ccc(NC(=O)Nc3ccc4c(c3)OCO4)cc2CC1=O | 24.2 | 0.5 | 86.5*
COc1cc2c(c(OC)c1)C(=O)OC(C)C2 (centres undefined) | 0.7 | -15.4 | 25.2
COc1ccc(S(=O)(=O)Nc2ccc3c(c2)C(=O)N([C@@H](C)CO)C[C@H](C)[C@H](CN(C)Cc2ccc(Oc4ccccc4)cc2)O3)cc1 | 46.7 | 40.2 | 122.8*
C[C@H](CO)N1C[C@H](C)[C@H](CN(C)Cc2ccc(Oc3ccccc3)cc2)Oc2ccc(NS(=O)(=O)c3ccc(Cl)cc3)cc2CC1=O | 7.2 | -44.2 | 116.4*
COc1ccc(S(=O)(=O)Nc2ccc3c(c2)CC(=O)N([C@@H](C)CO)C[C@@H](C)[C@@H](CN(C)Cc2ccc(-c4ccccc4)cc2)O3)cc1 | 0.4 | 9.9 | 62.3
C[C@H]1CN([C@@H](C)CO)C(=O)c2cccc(NC(=O)Nc3ccc4c(c3)OCO4)c2O[C@H]1CN(C)Cc1ccc(C(=O)Nc2ccccc2N)cc1 | 14.9 | / | 140.0*
CC12CC3(C)CC(C)(C1)CC(CN=Cc1ccc(O)cc1)(C2)C3 | -2.9 | 24.1 | 111.7*
COc1ccc(OC)c(S(=O)(=O)Nc2cc([N+](=O)[O-])ccc2C)c1 | 5.4 | / | 16.5
C[C@@H]1CN([C@@H](C)CO)C(=O)c2cccc(NS(=O)(=O)c3ccc(Cl)cc3)c2O[C@H]1CN(C)Cc1ccncc1 | -10.6 | -17.8 | 21.1
C[C@H](CO)N1C[C@H](C)[C@@H](CN(C)C(=O)Nc2cccc3ccccc23)Oc2ccc(NC(=O)CCC(F)(F)F)cc2C1=O | -8.2 | -44.8 | -4.1
C[C@@H]1CN([C@H](C)CO)C(=O)Cc2cc(NC(=O)Cn3cnnn3)ccc2O[C@@H]1CN(C)Cc1ccncc1 | -6.2 | / | 7.9
COc1ccc(-c2coc3cc(O)ccc3c2=O)c(OC)c1 | -5.8 | 80.0* | -1.9
COc1ccc(NC(=O)Nc2ccc3c(c2)C(=O)N([C@H](C)CO)C[C@H](C)[C@H](CN(C)Cc2ccc4c(c2)OCO4)O3)cc1 | 8.2 | / | 97.2*
FC(F)(F)c1nnc(Nc2cccnc2)s1 | 6.9 | -8.3 | -21.9
CC(C)NC(=O)Nc1ccc2c(c1)C(=O)N([C@H](C)CO)C[C@H](C)[C@H](CN(C)Cc1ccc3c(c1)OCO3)O2 | -1.5 | / | 93.3*
C[C@@H]1CN([C@@H](C)CO)C(=O)c2cc(NC(=O)Nc3ccc(F)cc3)ccc2O[C@H]1CN(C)Cc1ccc2c(c1)OCO2 | -3.1 | / | 36.5
O=C(CSc1nc2ccccc2[nH]1)Nc1cccc(Cl)c1Cl | 1.0 | / | -2.8
COc1ccc(S(=O)(=O)N(C)C[C@@H]2Oc3c(NS(=O)(=O)c4ccc(C)cc4)cccc3C(=O)N([C@H](C)CO)C[C@H]2C)cc1 | -13.6 | -5.0 | -5.8
C[C@@H]1CN([C@H](C)CO)C(=O)c2cccc(NC(=O)c3ccc(-c4nccs4)cc3)c2O[C@H]1CN(C)Cc1ccc(-c2ccccc2)cc1 | 7.6 | 16.1 | 24.3
CC(C)(C)C1CCc2c(sc3nc(-c4cccs4)oc(=O)c23)C1 (centres undefined) | -10.8 | -11.7 | 107.7*
Clc1ccccc1/C=C/C=Nc1ccc(N2CCOCC2)cc1 | -49.7 | 26.9 | 122.4*
C[C@H](CO)N1C[C@H](C)[C@H](CN(C)Cc2ccc(-c3ccccc3)cc2)Oc2c(NC(=O)Nc3ccc4c(c3)OCO4)cccc2C1=O | -17.0 | -27.6 | 120.1*
SMILES | MITF inh | Shh pathway inh | NOMO-1 viab
COC(=O)c1sccc1NC(=O)c1cc(-c2ccccn2)nc2ccc(Br)cc12 | 22.0 | / | 10.4
C[C@@H]1CN([C@H](C)CO)C(=O)c2cc(NS(=O)(=O)c3ccccc3)ccc2O[C@@H]1CN(C)Cc1ccc(Cl)c(Cl)c1 | -6.7 | / | 65.6
COc1cc(NC(=O)Cn2nc(C(F)(F)F)c(Cl)c2C)cc([N+](=O)[O-])c1 | 58.2 | / | 114.0*
O=C1c2ccccc2C(=O)N1CCCc1nc2c3c4c(sc3ncn2n1)CCCCC4 | -17.1 | / | 6.6
Cc1cccc(NC(=O)CSc2nsc(SCC(=O)Nc3cccc(C)c3)c2C#N)c1 | 5.7 | 10.3 | 46.0
CCNC(=O)CCc1nc(-c2ccc(OC)cc2)no1 | -7.1 | / | -12.9
C[C@@H]1CCCCO[C@@H](CN(C)Cc2ccc3c(c2)OCO3)[C@@H](C)CN([C@H](C)CO)C(=O)c2cc(N(C)C)ccc2O1 | -11.0 | -16.1 | 4.9
COc1ccccc1-n1c(SCC(N)=O)nc2ccc(I)cc2c1=O | 31.6 | / | 17.6
C[C@@H]1CN([C@H](C)CO)C(=O)c2cccc(NC(=O)Nc3ccc(F)cc3)c2O[C@@H]1CN(C)S(=O)(=O)c1ccccc1 | -10.8 | -4.7 | 31.1
C[C@@H]1CN([C@@H](C)CO)C(=O)c2cccc(NS(=O)(=O)c3cccs3)c2O[C@H]1CN(C)CC1CCCCC1 | 1.6 | -12.4 | -8.7
C[C@@H]1CN([C@H](C)CO)C(=O)Cc2cc(NC(=O)Cc3cn(C)c4ccccc34)ccc2O[C@H]1CN(C)Cc1ccc(C(F)(F)F)cc1 | 3.0 | 14.3 | 132.9*
Cc1noc(C)c1NC(=O)Nc1ccc2c(c1)CC(=O)N([C@H](C)CO)C[C@@H](C)[C@H](CN(C)C(=O)Nc1c(C)noc1C)O2 | 1.5 | -18.0 | -13.3
C[C@@H]1CN([C@@H](C)CO)C(=O)c2cc(NC(=O)Nc3ccc(F)cc3)ccc2O[C@@H]1CN(C)Cc1ccc(C(=O)Nc2ccccc2N)cc1 | -14.4 | / | ?
N#CC1=C(N)Nc2c(c(=O)oc3ccccc23)C1c1ccc(Br)cc1 (centres undefined) | 25.1 | 72.4* | 34.5
C[C@@H]1CN([C@@H](C)CO)C(=O)Cc2cc(NC(=O)Cc3cn(C)c4ccccc34)ccc2O[C@@H]1CN(C)Cc1ccccc1 | 6.4 | -14.0 | 36.8
C[C@@H]1CN([C@H](C)CO)C(=O)c2cccc(NC(=O)Nc3ccc4c(c3)OCO4)c2O[C@H]1CN(C)Cc1ccc(-c2ccccc2)cc1 | 3.6 | 2.2 | 91.0*
CC(C)=CCc1c(-c2ccc(O)cc2O)oc2c(CC=C(C)C)c(O)cc(O)c2c1=O | 0.4 | -9.5 | 23.5
CC(=O)Oc1ccc2occ(C(=O)c3ccc(Br)s3)c2c1 | -21.9 | -27.2 | 41.3
C[C@H](CO)N1C[C@H](C)[C@H](CN(C)S(=O)(=O)c2cccs2)Oc2ccc(NC(=O)Nc3ccc(C(F)(F)F)cc3)cc2CC1=O | 20.6 | / | 123.3*
C[C@@H]1CN([C@H](C)CO)C(=O)c2cccc(NC(=O)Nc3ccc4c(c3)OCO4)c2O[C@@H]1CN(C)Cc1ccc(C(F)(F)F)cc1 | -18.5 | 18.5 | 43.7
CC1CC(=O)[C@]2(C)CC[C@]3(C)C(C(=O)C(O)C4[C@@]5(C)CC[C@H](O)C(C)(C(=O)O)C5CC[C@]43C)C2C1C (some centres undefined) | 58.3 | 81.5* | 119.2*
COc1ccc(CN(C)C[C@H]2Oc3ccc(NC(=O)Nc4cccc5ccccc45)cc3C(=O)N([C@H](C)CO)C[C@@H]2C)cc1 | -0.4 | 20.7 | 24.3
C[C@@H]1CN([C@@H](C)CO)C(=O)c2cc(NC(=O)c3ccncc3)ccc2O[C@@H]1CN(C)S(=O)(=O)c1cn(C)cn1 | 6.7 | / | 11.6
